Among all 310,000 compounds or so, about 2,200 (0.71%) showed an effect of 50% or more. Effects have a minus sign here. Only a selection was taken, and strong results are over-represented in it overall.
Each compound was assayed against human ether-à-go-go-related gene (hERG) potassium channel (human, UniProt Q12809) (assay: primary screen, population patch clamp on CHO cells stably expressing hERG; higher = less effect of the substance).
human ether-à-go-go-related gene (hERG) potassium channel, sequence (Q12809 whole entry, looked up): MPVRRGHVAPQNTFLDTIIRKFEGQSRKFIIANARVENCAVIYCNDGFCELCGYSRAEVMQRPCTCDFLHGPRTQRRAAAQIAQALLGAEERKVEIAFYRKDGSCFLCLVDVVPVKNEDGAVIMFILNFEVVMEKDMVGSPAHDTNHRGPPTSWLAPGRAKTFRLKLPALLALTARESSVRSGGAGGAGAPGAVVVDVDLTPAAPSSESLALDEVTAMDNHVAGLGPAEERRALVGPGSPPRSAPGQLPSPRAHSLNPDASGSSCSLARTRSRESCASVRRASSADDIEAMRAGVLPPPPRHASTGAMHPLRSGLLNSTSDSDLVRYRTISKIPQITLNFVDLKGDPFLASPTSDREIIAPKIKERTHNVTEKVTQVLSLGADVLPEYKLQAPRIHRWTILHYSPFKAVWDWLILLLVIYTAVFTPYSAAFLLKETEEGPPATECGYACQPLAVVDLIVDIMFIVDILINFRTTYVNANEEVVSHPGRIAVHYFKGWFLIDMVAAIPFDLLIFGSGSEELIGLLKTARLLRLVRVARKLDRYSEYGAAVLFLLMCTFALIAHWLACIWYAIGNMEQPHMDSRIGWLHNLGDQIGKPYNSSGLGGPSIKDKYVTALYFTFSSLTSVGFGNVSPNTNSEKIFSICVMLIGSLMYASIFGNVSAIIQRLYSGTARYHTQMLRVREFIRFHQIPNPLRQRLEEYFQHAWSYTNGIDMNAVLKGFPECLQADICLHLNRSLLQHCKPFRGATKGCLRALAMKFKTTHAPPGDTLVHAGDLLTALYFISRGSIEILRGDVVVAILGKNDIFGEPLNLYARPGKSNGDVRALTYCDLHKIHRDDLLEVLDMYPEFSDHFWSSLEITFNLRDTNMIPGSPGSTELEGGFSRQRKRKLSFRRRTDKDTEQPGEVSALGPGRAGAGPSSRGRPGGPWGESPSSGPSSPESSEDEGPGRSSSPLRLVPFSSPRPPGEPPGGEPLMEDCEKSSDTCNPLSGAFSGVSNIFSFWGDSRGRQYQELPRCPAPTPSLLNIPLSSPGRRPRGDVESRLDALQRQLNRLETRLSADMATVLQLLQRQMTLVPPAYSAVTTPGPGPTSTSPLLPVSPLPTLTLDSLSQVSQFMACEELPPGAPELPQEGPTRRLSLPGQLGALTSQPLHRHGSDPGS

SMILES	hERG current change (%, negative = inhibition) at 1uM [%]
Cc1cc(=O)n(C)c(=O)n1CCCCOc1ccc([N+](=O)[O-])cc1	-66.8
CC(=O)c1ccc(OCCCC(=O)Nc2cccc(S(=O)(=O)N3CCCCC3)c2)cc1	-3.68
CCOCCCNC(c1ccccc1)c1ccncc1 (stereo not shown)	15.3
O=C(NCCN1CCN(S(=O)(=O)c2ccccc2)CC1)C(=O)Nc1ccc(F)cc1	8.68
O=C(N/C(=C\c1ccco1)C(=O)N1CCOCC1)c1ccc([N+](=O)[O-])cc1	-55.9
C=CCNC(=O)c1ccccc1NS(=O)(=O)c1ccc(SC)cc1	10.5
CCC(NC(=O)OCc1ccccc1)C(=O)Oc1ccc2ccc(=O)oc2c1 (stereo not shown)	18.8
CC(C)CCN1CCN(Cc2nc3ccccc3s2)CC1CCO (stereo not shown)	-8.09
O=C(NC1CC1)c1ccc(F)cc1Cl	14.2
Cl.N=c1n(CCN2CCCCC2)c2ccccc2n1CC(O)c1cccc(Br)c1 (stereo not shown)	-41.7
Cc1ccc(-n2cccn2)c(CN2CCCC(C(=O)c3sccc3C)C2)c1 (stereo not shown)	-82.8
Cc1ccc(-n2ncc3c2CC(C)(C)CC3NC(=O)CCn2cncn2)cc1 (stereo not shown)	-78.5
O=C(NCC1CCCN(Cc2ccc3nonc3c2)C1)c1ccc(F)cc1 (stereo not shown)	-13.9
CCCCCCCC(=O)NNC(=O)c1c(O)c2ccccc2[nH]c1=O	9.8
Fc1ccc(CNCCc2ccc3c(c2)OCO3)cc1	13.8
Cc1ccc(CNC(=O)c2ccc(N3CCC4(CC3)CC(c3cccc(Br)c3)=NO4)c(NC(=O)c3cccc(C)c3)c2)cc1	8.49
COc1ccc(Cl)cc1C(=O)Nc1ccccc1N1CCN(C(=O)C(C)C)CC1	-19.6
COc1ccc(C=O)cc1Cn1c(=O)n(CCC(=O)NCc2ccco2)c(=O)c2sccc21	5.91
COc1ccccc1N1CCN(C(=O)c2cc(=O)c3cc(C)ccc3o2)CC1	-8.99
CCCCN1C2=NC(c3ccccc3)CN2c2ccccc21.Cl (stereo not shown)	-50.5
Cc1cccc(NC(=O)CSc2cccc3cccnc23)c1C	13.9
COC(=O)C1=C(C(=O)OC)SC2(S1)C(C(=O)OC)=C(C(=O)OC)SC1=C2c2cc(C)cc(C)c2NC1(C)C	19.8

SMILES	hERG current change (%, negative = inhibition) at 1uM [%]
COc1ccccc1NS(=O)(=O)c1cccc(C(=O)NCC(c2ccco2)N2CCCCC2)c1 (stereo not shown)	-0.284
CC1CN(C(=O)Nc2ccc(F)cc2F)CC(C)O1 (stereo not shown)	-1.61
O=C1N(Cc2cccc(Cl)c2)C[C@@H]2C[C@@H](c3ccccn3)N3CCC[C@@]123	7.23
CCC(NS(=O)(=O)c1ccc(C)cc1)C(=O)N1CCOCCOCCOCC1 (stereo not shown)	20.3
CCn1c(SCC(=O)Nc2ccccc2OC)nc(O)cc1=O	10
Nc1c(C(=O)c2ccc(Cl)cc2)oc2ccccc12	18
CC(=O)c1cccc(NC(=O)/C(=C\c2ccco2)NC(=O)c2ccco2)c1	-50.7
CC(NS(=O)(=O)c1cccc(S(=O)(=O)c2ccccc2)c1)C(=O)O (stereo not shown)	7.71
O=C(CSc1nnc(-c2cccnc2)n1-c1ccccc1)NCc1ccc2c(c1)OCO2	-47.9
Cc1cc(-c2ccccc2)cc(-c2ccccc2)[n+]1CCc1ccccc1.[O-][Cl+3]([O-])([O-])[O-]	-78.4
Oc1ccc(-[n+]2c(-c3ccccc3)cc(-c3ccccc3)cc2-c2ccccc2)cc1.[O-][Cl+3]([O-])([O-])[O-]	5.58
COc1cc(NC(=O)c2ccc(F)cc2)c(OC)cc1NC(=O)CN1CCOCC1	3.57
C/C(Cn1nc([N+](=O)[O-])cc1C)=N\NC(=O)COc1c(Cl)cc(Cl)cc1Cl	-23.8
O=C(CSc1ccc2nnc(-c3ccccn3)n2n1)N1CCN(c2ccccc2)CC1	-89.9
Cc1ccc(S(=O)(=O)CC(O)COc2ccc(F)cc2Cl)c(C)c1 (stereo not shown)	7.06
CCOc1ccc2[nH]c(=O)c(CN(CCN3CCOCC3)Cc3nnnn3C(C)(C)CC)cc2c1	12.1
CN(C)CCCN(C(=O)c1ccco1)c1nc2ccc(F)cc2s1.Cl	-37.4
Cc1ccc(C(=O)N/C(=C\c2ccco2)C(=O)NCCCn2ccnc2)cc1C	-15.7
COc1ccc(F)cc1C(=O)C1CCCN(Cc2c[nH]c3ccccc23)C1 (stereo not shown)	-18.6
CN(C)CCCn1c(SCC(=O)N2CC(=O)Nc3ccccc32)nc2ccccc2c1=O	9.8
CCN1C(=S)SC(=O)C1=C1C=C(C)N(Cc2ccco2)C(C)=C1	1.56
CCOC(=O)CCc1c(C)nc2cc(-c3ccc(F)cc3)[nH]n2c1=O	8.2

SMILES	hERG current change (%, negative = inhibition) at 1uM [%]
COC(=O)C1=C(c2cc3ccccc3o2)C[C@@H]2CC[C@H]1N2C(=O)NC1CCCCC1	-7.33
Cc1cc(N2CCN(Cc3nc(-c4ccc(F)cc4)oc3C)CC2)cc(C)n1	-27.2
COc1ccc(CN2CCC(Cc3ccccc3)CC2)cc1OC.O=C(O)C(=O)O	-32.9
CNc1nnc(SCC(=O)N2c3ccccc3NC(=O)CC2C)s1 (stereo not shown)	6.91
CCCCCn1c(=O)c(C(=O)c2ccccc2)nc2ccccc21	-52.5
COc1ccc(OC)c(S(=O)(=O)N2CCC(C(=O)NCc3ccccc3OC)CC2)c1	3.09
Cc1ccc(CCNC(=O)c2ccc3nc4ccccc4c(=O)n3c2)cc1	14.3
O=C(NCc1ccon1)c1ccc(OC2CCN(CCc3ccccc3)CC2)cc1	-26
CNC(=O)CSc1nc2cc(S(=O)(=O)Nc3ccccc3OC)ccc2o1	9.52
Cc1cccc(NC(=S)NCCN(C2CCCCC2)C2CCCC2)c1	-1.59
O=[N+]([O-])c1ccc(OCC(O)CN(C2CCCCC2)C2CCCCC2)cc1 (stereo not shown)	-80.4
COc1ccc(CC2(CO)CCN(Cc3cccnc3)CC2)cc1	1.4
O=[N+]([O-])c1ccc(OCC(O)CN2CCN(c3ccccc3F)CC2)cc1 (stereo not shown)	-77.6
Cc1ccc(C(=O)N/C(=C\c2ccc(-c3ccc(Br)cc3)o2)C(=O)NC2CCS(=O)(=O)C2)cc1 (stereo not shown)	7.85
OCCC1CN(C2CCN(c3ccccc3)CC2)CCN1Cc1ccc(F)c(F)c1 (stereo not shown)	-71.1
c1ccc(Cc2noc(CN3CCN(C4CCc5ccccc5C4)CC3)n2)cc1 (stereo not shown)	-76.1
COc1cc(NC(=O)[C@H]2CSCN2C(=O)[C@@H]2CCC(=O)N2)cc(OC)c1OC	10.8
COc1ccc(CC2(CO)CCN(C/C=C/c3ccccc3OC)CC2)cc1	-71.4
CCOc1cc(S(=O)(=O)NC2CC(C)(C)NC(C)(C)C2)ccc1Cl	11.2
Cc1ccc(NC(=O)CN(c2ccc(Cl)cc2)S(=O)(=O)c2cc([N+](=O)[O-])ccc2Cl)cc1	7.07
CCOC(=O)C1(CCOc2ccccc2)CCN(Cc2ccc(F)c(OC)c2)CC1	5.6
Cc1ccc(-n2ncc3c2CC(C)(C)CC3NC(=O)c2ccc[n+]([O-])c2)cc1 (stereo not shown)	7.22

SMILES	hERG current change (%, negative = inhibition) at 1uM [%]
O=Cc1cn(CC(=O)Nc2ccccc2)c2ccccc12	6.4
CN(C)CCCNc1ncc(C(F)(F)F)cc1Cl	10.3
Cc1ccc(Cn2c(=N)c(C(=O)NC3CCCCC3)cc3c(=O)n4ccccc4nc32)cc1	-5.62
COc1ccc(C[C@H]2CN3C(=NC[C@@H]3C(C)C)N2CCNC(=O)CCC2CCCCC2)cc1	-86
Cc1ccc(Cl)c2sc(N3CCN(C(=O)c4ccco4)CC3)nc12	-0.903
Cc1ccc(OCC(O)CN2CCN(CC(O)COc3ccc(C)cc3Cl)CC2)c(Cl)c1 (stereo not shown)	-5.75
Cc1cccc(COc2coc(CN3CCN(C(=O)c4ccco4)CC3)cc2=O)c1	-7.28
Cc1c(C)c2cc(Cl)c(O)c(CN(C)C)c2oc1=O	15.4
O=C(Nc1ccc(F)cc1)N1CCN(CCc2ccccc2)CC1	-9.52
COc1ccc2oc(=O)cc(-c3cc4ccccc4o3)c2c1	-1.03
CC(C)CCn1c(SCCN2CCOCC2)nc2c1c(=O)[nH]c(=O)n2C	1.89
CCn1c2ccccc2c2cc(NC(=O)CSc3nnnn3-c3ccccc3)ccc21	9.35
Cc1sc2ncn(Cc3ccccc3F)c(=O)c2c1C	1.65
CCOC(=O)N1CCN(C(=O)CSc2ccc3nnc(-c4ccccn4)n3n2)CC1	2.22
Cc1ccc(-n2ncc3c2CC(C)(C)CC3NC(=O)c2cc[n+]([O-])cc2)cc1 (stereo not shown)	-62.7
Cc1cc(C)cc(N(C(=O)c2csnn2)C(C(=O)NC2CCCCC2)c2ccccn2)c1 (stereo not shown)	11.5
COc1ccc(Cl)cc1NC(=O)[C@@]1(CC(=O)O)CC(/C=C/c2ccccc2)=NO1	12.8
COc1ccc(CCNC(=O)c2cc3c(=O)n4ccccc4nc3n(Cc3ccco3)c2=N)cc1OC	-74.3
Cc1cc(C)cc(NC(=O)CCN2CCOCC2)c1	7.44
O=Cc1cn(Cc2ccc(F)cc2)c2ccccc12	14.4
O=[N+]([O-])c1ccc2c(c1)OCCOCCOCCOCCOCCOCCO2	-32.5
O=C(CNS(=O)(=O)c1ccc(Br)s1)NCCc1ccc(Cl)cc1	16.1

— PMC4336329 (PLoS ONE, 2015)
